Test results taken from article PMC7862700, “An all-to-all approach to the identification of sequence-specific readers for epigenetic DNA modifications on cytosine”.

Assays:
Test in all cases: DAPPL (digital affinity profiling via proximity ligation, sequencing); 10 mM Tris-HCl pH 7.5, 50 mM NaCl, 1 mM DTT, 4% glycerol, room temperature, 30 min; GST-TFs on glutathione beads, 16-mer random dsDNA library, 0.1% formaldehyde crosslink after washing; high values mean tight binding
[1] = target: T1, FLI1 (Homo sapiens, UniProt Q01543 1-452); conditions: protein: recombinant; tags: N-terminal GST; dsDNA, one strand shown
T1 sequence: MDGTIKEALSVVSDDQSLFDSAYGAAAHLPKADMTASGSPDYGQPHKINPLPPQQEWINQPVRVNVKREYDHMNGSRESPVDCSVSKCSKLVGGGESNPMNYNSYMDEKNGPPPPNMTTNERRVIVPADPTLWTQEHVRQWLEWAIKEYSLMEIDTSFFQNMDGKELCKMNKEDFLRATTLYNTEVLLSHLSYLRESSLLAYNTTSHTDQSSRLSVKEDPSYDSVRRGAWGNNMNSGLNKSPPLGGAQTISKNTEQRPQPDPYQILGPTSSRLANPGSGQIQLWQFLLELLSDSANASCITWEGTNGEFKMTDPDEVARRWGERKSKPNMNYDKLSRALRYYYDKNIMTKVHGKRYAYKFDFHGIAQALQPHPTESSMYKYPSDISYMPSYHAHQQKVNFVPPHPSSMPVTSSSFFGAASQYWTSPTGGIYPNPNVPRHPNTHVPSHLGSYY
Method in brief: (§1)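 Beads coated with glutathione captured GST-fused human transcription factors that had been expressed in yeast, and the factors were then given DNA barcodes and pooled with a tag-only sample. The pools were incubated with 200 nmole of a random double-stranded 16-mer DNA library in Tris/NaCl/DTT/glycerol buffer for 30 min at room temperature, washed, crosslinked with 0.1% formaldehyde and proximity-ligated with BsaI/T4 ligase at 37 °C for 1 h. PCR amplification and Illumina NextSeq500 sequencing came last. Binding signal is each hexamer's read frequency for a factor divided by its frequency for the tag-only sample.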

[2] = target: T2, ELK1 (Homo sapiens, UniProt P19419 1-428); conditions: protein: recombinant; tags: N-terminal GST; dsDNA, one strand shown
T2 sequence: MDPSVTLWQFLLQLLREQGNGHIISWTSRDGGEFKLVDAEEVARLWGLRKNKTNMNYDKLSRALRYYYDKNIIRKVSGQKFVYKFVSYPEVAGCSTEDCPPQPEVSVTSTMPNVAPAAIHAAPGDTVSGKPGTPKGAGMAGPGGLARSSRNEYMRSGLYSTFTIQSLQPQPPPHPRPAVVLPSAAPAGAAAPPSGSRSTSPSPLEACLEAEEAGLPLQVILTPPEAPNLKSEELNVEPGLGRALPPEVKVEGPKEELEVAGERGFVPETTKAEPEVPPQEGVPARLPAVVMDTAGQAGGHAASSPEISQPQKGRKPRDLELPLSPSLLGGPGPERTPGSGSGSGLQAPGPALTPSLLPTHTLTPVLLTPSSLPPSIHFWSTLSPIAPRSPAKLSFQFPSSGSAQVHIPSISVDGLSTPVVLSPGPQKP
Method in brief: as §1

[3] = target: T3, GABPA (Homo sapiens, UniProt Q06546 1-454); conditions: protein: recombinant; tags: N-terminal GST; dsDNA, one strand shown
T3 sequence: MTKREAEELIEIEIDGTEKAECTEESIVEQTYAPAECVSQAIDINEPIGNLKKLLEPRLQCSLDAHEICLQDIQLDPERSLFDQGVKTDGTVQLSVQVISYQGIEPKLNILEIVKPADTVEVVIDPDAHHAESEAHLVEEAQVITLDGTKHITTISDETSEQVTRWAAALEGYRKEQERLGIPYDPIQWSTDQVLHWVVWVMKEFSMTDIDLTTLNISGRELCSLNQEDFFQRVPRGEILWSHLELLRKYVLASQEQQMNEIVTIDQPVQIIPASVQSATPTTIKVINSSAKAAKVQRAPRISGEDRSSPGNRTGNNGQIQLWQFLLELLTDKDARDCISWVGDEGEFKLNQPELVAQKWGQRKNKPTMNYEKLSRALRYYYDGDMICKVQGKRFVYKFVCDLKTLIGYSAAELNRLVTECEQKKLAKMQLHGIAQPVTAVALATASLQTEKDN
Method in brief: as §1

[4] = target: T4, ERG (Homo sapiens, UniProt P11308 1-479); conditions: protein: recombinant; tags: N-terminal GST; dsDNA, one strand shown
T4 sequence: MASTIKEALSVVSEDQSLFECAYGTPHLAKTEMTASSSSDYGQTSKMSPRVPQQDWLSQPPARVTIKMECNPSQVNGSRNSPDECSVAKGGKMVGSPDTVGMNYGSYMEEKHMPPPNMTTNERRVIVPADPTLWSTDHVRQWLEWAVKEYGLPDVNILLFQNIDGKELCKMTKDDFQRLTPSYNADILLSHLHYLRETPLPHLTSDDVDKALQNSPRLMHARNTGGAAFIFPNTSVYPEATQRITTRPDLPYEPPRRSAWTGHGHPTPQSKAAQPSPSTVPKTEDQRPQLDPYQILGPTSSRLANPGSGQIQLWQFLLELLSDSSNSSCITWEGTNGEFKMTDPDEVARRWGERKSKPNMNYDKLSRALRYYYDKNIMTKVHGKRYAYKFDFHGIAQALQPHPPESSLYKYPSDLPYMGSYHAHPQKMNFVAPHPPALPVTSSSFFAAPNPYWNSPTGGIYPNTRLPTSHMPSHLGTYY
Method in brief: as §1

[5] = target: ELF1 (Homo sapiens, UniProt P32519 1-619); conditions: protein: recombinant; tags: N-terminal GST; dsDNA, one strand shown
Method in brief: as §1

[6] = target: T5, EHF (Homo sapiens, UniProt Q9NZC4 1-300); conditions: protein: recombinant; tags: N-terminal GST; dsDNA, one strand shown
T5 sequence: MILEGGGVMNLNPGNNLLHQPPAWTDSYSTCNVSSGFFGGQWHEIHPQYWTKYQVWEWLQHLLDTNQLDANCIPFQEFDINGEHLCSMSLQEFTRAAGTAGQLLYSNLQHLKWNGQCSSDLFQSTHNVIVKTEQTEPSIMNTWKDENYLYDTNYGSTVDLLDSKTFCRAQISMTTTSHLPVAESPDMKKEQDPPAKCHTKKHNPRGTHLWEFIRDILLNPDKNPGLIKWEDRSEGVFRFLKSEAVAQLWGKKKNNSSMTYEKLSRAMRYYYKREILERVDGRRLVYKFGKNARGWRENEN
Method in brief: as §1

[7] = target: SPI1 (Homo sapiens, UniProt P17947 1-270); conditions: protein: recombinant; tags: N-terminal GST; dsDNA, one strand shown
Method in brief: as §1

[8] = target: SPIB (Homo sapiens, UniProt Q01892 1-262); conditions: protein: recombinant; tags: N-terminal GST; dsDNA, one strand shown
Method in brief: as §1

[9] = target: T6, FEV (Homo sapiens, UniProt Q99581 1-238); conditions: protein: recombinant; tags: N-terminal GST; dsDNA, one strand shown
T6 sequence: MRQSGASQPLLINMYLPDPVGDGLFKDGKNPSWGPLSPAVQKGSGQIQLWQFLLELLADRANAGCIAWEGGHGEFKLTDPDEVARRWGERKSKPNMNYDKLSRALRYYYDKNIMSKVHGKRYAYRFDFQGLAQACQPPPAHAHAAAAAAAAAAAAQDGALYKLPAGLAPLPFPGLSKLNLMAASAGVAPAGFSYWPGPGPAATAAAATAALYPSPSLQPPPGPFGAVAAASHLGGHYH
Method in brief: as §1

[10] = target: ETV5 (Homo sapiens, UniProt P41161 1-510); conditions: protein: recombinant; tags: N-terminal GST; dsDNA, one strand shown
Method in brief: as §1

[11] = target: HSF1 (Homo sapiens, UniProt Q00613 1-529); conditions: protein: recombinant; tags: N-terminal GST; chain copies: 3; dsDNA, one strand shown
Method in brief: as §1

[12] = target: T7, SPIC (Homo sapiens, UniProt Q8N5J4 1-248); conditions: protein: recombinant; tags: N-terminal GST; dsDNA, one strand shown
T7 sequence: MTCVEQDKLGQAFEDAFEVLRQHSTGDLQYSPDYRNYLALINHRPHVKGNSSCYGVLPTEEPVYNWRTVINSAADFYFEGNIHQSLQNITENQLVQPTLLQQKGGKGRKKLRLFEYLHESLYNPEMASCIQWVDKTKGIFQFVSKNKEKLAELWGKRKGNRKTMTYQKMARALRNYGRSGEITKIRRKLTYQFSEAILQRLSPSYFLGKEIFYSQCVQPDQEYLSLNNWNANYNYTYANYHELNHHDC
Method in brief: as §1

[13] = target: ELF4 (Homo sapiens, UniProt Q99607 1-663); conditions: protein: recombinant; tags: N-terminal GST; dsDNA, one strand shown
Method in brief: as §1

[14] = target: T8, ELF3 (Homo sapiens, UniProt P78545 1-371); conditions: protein: recombinant; tags: N-terminal GST; dsDNA, one strand shown
T8 sequence: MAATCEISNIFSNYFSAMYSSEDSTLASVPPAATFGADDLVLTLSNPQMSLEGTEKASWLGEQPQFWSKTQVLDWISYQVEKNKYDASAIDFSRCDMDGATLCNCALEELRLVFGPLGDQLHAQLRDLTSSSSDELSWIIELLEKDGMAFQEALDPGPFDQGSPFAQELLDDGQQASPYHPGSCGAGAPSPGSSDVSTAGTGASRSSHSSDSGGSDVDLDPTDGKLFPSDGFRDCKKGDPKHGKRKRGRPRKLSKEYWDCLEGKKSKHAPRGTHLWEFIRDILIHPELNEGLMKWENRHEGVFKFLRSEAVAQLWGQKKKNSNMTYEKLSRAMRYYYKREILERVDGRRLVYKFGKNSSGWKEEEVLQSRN
Method in brief: as §1

[15] = target: CRX (Homo sapiens, UniProt O43186 1-299); conditions: protein: recombinant; tags: N-terminal GST; dsDNA, one strand shown
Method in brief: as §1

[16] = target: T9, ELK4 (Homo sapiens, UniProt P28324-2 1-405); conditions: protein: recombinant; tags: N-terminal GST; dsDNA, one strand shown
T9 sequence: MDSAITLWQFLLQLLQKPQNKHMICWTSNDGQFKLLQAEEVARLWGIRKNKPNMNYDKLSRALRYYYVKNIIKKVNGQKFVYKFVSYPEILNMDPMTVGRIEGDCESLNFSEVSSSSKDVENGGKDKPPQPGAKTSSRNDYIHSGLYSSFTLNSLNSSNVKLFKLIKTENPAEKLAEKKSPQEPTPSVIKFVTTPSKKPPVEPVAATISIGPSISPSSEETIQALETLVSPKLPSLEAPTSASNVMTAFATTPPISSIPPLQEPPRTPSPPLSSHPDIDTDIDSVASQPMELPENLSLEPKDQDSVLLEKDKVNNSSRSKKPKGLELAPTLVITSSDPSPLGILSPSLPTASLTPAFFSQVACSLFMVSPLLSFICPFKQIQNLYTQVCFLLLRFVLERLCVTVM
Method in brief: as §1

Sequence of SPIB (Q01892 whole entry): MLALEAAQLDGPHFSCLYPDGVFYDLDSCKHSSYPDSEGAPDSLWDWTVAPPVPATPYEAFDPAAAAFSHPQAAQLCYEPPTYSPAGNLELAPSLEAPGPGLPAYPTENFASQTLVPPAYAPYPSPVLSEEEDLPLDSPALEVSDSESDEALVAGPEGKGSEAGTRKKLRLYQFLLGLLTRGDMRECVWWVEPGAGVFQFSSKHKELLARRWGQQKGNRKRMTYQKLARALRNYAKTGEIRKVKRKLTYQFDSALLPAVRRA
Sequence of CRX (O43186 whole entry): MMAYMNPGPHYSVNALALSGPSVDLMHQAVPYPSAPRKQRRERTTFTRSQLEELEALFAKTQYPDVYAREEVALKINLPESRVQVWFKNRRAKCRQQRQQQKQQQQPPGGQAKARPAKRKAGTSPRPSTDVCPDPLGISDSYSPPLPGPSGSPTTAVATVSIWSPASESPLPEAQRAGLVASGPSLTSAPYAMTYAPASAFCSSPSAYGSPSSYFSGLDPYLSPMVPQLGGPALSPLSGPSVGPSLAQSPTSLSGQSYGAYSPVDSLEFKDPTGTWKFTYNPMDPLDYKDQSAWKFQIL
Sequence of ETV5 (P41161 whole entry): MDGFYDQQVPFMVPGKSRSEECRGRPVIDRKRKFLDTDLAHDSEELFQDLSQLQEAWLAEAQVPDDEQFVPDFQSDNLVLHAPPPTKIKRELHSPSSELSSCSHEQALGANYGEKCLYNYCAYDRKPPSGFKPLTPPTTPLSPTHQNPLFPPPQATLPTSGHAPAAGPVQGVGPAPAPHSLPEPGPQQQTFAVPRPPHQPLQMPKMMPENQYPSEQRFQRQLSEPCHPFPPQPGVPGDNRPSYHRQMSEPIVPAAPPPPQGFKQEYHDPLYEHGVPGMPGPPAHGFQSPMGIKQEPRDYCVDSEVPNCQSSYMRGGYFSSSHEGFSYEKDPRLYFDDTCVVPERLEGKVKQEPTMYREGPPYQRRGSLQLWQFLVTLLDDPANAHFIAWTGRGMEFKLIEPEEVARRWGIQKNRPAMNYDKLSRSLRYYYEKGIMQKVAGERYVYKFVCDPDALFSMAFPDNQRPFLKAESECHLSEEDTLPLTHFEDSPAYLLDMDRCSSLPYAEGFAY
Sequence of HSF1 (Q00613 whole entry): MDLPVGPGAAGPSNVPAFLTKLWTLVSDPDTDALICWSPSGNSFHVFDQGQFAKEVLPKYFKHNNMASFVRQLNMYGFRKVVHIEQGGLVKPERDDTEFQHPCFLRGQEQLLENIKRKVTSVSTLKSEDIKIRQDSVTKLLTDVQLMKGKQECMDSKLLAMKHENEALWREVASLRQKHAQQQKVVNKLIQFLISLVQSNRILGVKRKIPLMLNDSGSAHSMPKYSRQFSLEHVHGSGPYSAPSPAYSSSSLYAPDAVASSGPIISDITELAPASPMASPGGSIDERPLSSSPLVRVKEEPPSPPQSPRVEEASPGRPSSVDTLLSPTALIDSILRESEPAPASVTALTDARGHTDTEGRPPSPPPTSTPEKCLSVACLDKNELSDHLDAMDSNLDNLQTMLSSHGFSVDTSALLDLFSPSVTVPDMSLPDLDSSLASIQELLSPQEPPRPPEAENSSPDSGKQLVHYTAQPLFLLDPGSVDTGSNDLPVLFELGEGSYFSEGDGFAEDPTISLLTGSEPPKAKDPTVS
Sequence of ELF1 (P32519 whole entry): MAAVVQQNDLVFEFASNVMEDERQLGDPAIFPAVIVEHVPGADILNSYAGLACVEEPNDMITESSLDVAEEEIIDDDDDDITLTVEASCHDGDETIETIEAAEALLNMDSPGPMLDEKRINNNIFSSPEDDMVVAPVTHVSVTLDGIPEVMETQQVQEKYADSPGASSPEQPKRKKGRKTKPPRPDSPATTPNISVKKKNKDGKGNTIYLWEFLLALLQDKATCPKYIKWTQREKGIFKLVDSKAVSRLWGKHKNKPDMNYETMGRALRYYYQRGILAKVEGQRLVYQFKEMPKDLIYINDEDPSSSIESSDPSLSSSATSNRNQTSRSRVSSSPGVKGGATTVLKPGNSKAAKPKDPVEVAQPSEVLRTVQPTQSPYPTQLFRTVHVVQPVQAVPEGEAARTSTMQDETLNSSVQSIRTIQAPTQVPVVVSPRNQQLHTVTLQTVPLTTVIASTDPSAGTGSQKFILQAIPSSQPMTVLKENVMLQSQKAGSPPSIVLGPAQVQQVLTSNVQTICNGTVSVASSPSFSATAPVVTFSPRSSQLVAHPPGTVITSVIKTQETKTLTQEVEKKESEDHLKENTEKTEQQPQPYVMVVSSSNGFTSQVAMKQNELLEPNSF
Sequence of ELF4 (Q99607 whole entry): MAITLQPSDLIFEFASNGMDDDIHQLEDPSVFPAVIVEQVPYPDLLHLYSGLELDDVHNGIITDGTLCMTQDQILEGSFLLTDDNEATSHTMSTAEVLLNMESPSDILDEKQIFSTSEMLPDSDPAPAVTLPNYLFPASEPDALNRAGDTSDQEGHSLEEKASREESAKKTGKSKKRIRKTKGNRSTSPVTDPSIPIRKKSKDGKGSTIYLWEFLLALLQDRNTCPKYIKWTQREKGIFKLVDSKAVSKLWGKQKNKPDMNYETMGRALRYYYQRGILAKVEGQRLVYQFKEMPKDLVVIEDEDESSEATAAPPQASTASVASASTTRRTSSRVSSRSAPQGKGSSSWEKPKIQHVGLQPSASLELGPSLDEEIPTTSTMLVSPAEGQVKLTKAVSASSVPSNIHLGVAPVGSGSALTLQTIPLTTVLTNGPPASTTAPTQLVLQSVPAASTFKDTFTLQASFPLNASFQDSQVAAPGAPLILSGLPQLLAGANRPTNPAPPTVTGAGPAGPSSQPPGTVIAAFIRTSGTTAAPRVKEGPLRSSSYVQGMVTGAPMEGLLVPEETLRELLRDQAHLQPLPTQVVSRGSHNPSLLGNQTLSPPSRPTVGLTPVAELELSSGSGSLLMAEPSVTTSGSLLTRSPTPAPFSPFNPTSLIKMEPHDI

Row | Sequence | binding signal [1] | binding signal [2] | binding signal [3] | binding signal [4] | binding signal [5] | binding signal [6] | binding signal [7] | binding signal [8] | binding signal [9] | binding signal [10] | binding signal [11] | binding signal [12] | binding signal [13] | binding signal [14] | binding signal [15] | binding signal [16]
1 | AGACTT | 1.09 fold enrichment (6-mer frequency, TF over GST control) | 1.04 fold enrichment (6-mer frequency, TF over GST control) | 1.03 fold enrichment (6-mer frequency, TF over GST control) | 1.09 fold enrichment (6-mer frequency, TF over GST control) | 1.01 fold enrichment (6-mer frequency, TF over GST control) | 1.08 fold enrichment (6-mer frequency, TF over GST control) | 1.09 fold enrichment (6-mer frequency, TF over GST control) | 1.04 fold enrichment (6-mer frequency, TF over GST control) | 1.05 fold enrichment (6-mer frequency, TF over GST control) | 1.05 fold enrichment (6-mer frequency, TF over GST control) | 1.15 fold enrichment (6-mer frequency, TF over GST control) | 1.08 fold enrichment (6-mer frequency, TF over GST control) | 1.02 fold enrichment (6-mer frequency, TF over GST control) | 1.13 fold enrichment (6-mer frequency, TF over GST control) | 1.24 fold enrichment (6-mer frequency, TF over GST control) | 
2 | TGGATT | 1.02 fold enrichment (6-mer frequency, TF over GST control) |  |  | 1.05 fold enrichment (6-mer frequency, TF over GST control) |  |  | 1.02 fold enrichment (6-mer frequency, TF over GST control) | 1.05 fold enrichment (6-mer frequency, TF over GST control) |  | 1.06 fold enrichment (6-mer frequency, TF over GST control) | 1.85 fold enrichment (6-mer frequency, TF over GST control) | 1.07 fold enrichment (6-mer frequency, TF over GST control) |  |  | 2.46 fold enrichment (6-mer frequency, TF over GST control) | 1.11 fold enrichment (6-mer frequency, TF over GST control)
